# Laboratory results as given in ChEMBL document CHEMBL3988442, “University of Dundee, Small-Polar-MMV Screening Library” (2021).
# Among all 48,000 compounds or so, about 13,000 (27%) showed an effect of 50% or more. This is one part of the list.
# Test system: Wolbachia pipientis
# Assay: Anti-Wolbachia Cell-Based Screen
# Assay type: functional
# Design: scale not given: in the data most compounds retested in dose-response had high values
# Conditions: 5 µM
row,SMILES,Percent Effect
1,Cc1nccn1CCCN1CCC2(CCC(=O)N(CC3CC3)C2)CC1,94.75%
2,CSc1nccc(N2CCC(NCCN3CCOCC3)CC2)n1,-2.784%
3,CCCOC(C)C(=O)N1CCC(O)(c2ccc3nc(C)ccc3c2)CC1 (configuration not stated),-16.84%
4,Cc1nc(N2CCOc3ccc(CO)cc3C2)c2nc(C)oc2n1,-3.074%
5,COc1ccc(CCC(=O)N2CCCCC2Cn2cccn2)cc1F (configuration not stated),155.4%
6,CNc1ncccc1C(=O)N1CCCC2(CCN(C)CC2)CC1,-1.008%
7,COc1ccc(CN(C)[C@@H]2CN(C(=O)c3cccn3C)C[C@H]2O)cc1,98.88%
8,Cc1cc(CN2CCN(C(=O)c3sccc3C(C)C)CC2)no1,-0.2452%
9,CC(C)(C)Oc1ccc(C(=O)N2CCOCC2c2ncon2)cc1 (configuration not stated),0.1698%
10,CCc1nc(C)c(C(=O)N2CCNCC2C(=O)NCc2ccncc2)o1 (configuration not stated),-5.393%
11,CS(=O)(=O)NCCCNc1ccc(C(F)(F)F)cc1C#N,-7.983%
12,CSCCC(=O)NCc1cc2n(n1)CCCN(C1CCCCC1)C2,170.8%
13,Cc1noc(Cl)c1CCC(=O)N1CCC(Nc2cccnn2)CC1,97.17%
14,CC(O)c1cccc(-n2c(CCC(=O)O)nc3ccccc32)c1 (configuration not stated),17.57%
15,CC(O)CN1CCN(C(=O)c2cccc(CC#N)c2)CC1 (configuration not stated),0.248%
16,CSc1nnc(CNC(=O)Nc2ccccc2Br)n1C,152.8%
17,Cc1ccoc1C(=O)NCC(c1ccccc1Cl)N1CCOCC1 (configuration not stated),-4.275%
18,Clc1ccccc1C1(c2ccnc(-c3ncccn3)n2)CCNCC1,-1.363%
19,Cc1nnc(NC(=O)NCc2ccc(C)n2C)s1,1.794%
20,O=C(CCc1cc2n(n1)CCCN(C(=O)c1ccncc1)C2)NC1CC1,139.8%
21,Cc1nc(CCNC(=O)NC2CCN(c3ncccn3)CC2)cs1,9.255%
22,COc1ccccc1CNC(=O)N1CCCC(c2nncn2C)C1 (configuration not stated),-1.227%
23,Cc1cc(C)n(CC2CCCN2CCCc2nc3ccccc3o2)n1 (configuration not stated),125.1%
24,COCCN(C)C[C@H]1C[C@H](CO)CN(C(=O)c2ccn(C)c(=O)c2)C1,59.73%
25,CC(O)CN1CCC(CN(C)Cc2cc(F)cc3cccnc23)CC1 (configuration not stated),-9.016%
26,CN(CC(=O)Nc1ccccc1)C(=O)CN(C)c1ccc(Cl)cn1,-3.187%

row,SMILES,Percent Effect
1,COCC(=O)N1CCN(c2ccc(C(=O)OC)cc2)CC1C (configuration not stated),-2.487%
2,CC(C)c1ncc2c(n1)CN(Cc1cccc(OCC(N)=O)c1)CC2,-10.24%
3,O=C(NCC1CC1)[C@H]1CN(Cc2nccs2)C[C@H]2OCC[C@@H]12.O=C(O)C(F)(F)F,-15.61%
4,CCn1nc2c(cc1=O)CN(CC(=O)Nc1nncs1)CC2,94.86%
5,Cc1ccccc1C1CCCN(C(=O)c2c[nH]c(=O)c(Cl)c2)C1 (configuration not stated),0.979%
6,O=C(NCCc1cccc(O)c1)NC1CCN(c2ccccc2)C1=O (configuration not stated),-1.396%
7,CC(C)OCc1ccc(CNC(=O)NC2(CO)CCCC2)cc1,4.047%
8,CC(C)CN1Cc2cccc(NC(=O)Cc3ccon3)c2C1,-9.701%
9,CCn1c(CNC(=O)Nc2nc(C)c(C)o2)nc2ccccc21,89.34%
10,CCc1ccsc1C(=O)N1CCN(CCN2C(=O)CCC2=O)CC1,117.8%
11,CCCC1(CO)CCCN(c2ncccc2F)C1 (configuration not stated),-3.484%
12,COc1c(C2CCCN2Cc2nccn2C)c(C)nn1C (configuration not stated),8.453%
13,CC(C)OCCCNC(=O)CSc1nnc(OC(C)C)s1,-7.044%
14,CC(C)OCCCN1CCCC(c2nc3ccccc3n2C(C)C)C1 (configuration not stated),-14.63%
15,Cc1ccccc1OCC1CCCN(C(=O)Cc2c[nH]c(=O)[nH]c2=O)C1 (configuration not stated),-4.345%
16,NC(=O)C1CCCN1Cc1ccccc1NC(=O)Cc1cccs1 (configuration not stated),-13.98%
17,CNc1nc(CNC(=O)Nc2ccc(OC(C)C)cc2C)cs1,3.504%
18,CN(C)c1cc(CNC(=O)c2ccc(O)nc2)ccn1,121.2%
19,Cc1cc(Cl)c(C)c(S(=O)(=O)N2CCN(Cc3ccncc3)CC2)c1Cl,94.36%
20,COc1cc(OC)cc(N2CCC(NC(=O)c3ccc[nH]3)CC2)c1,-4.011%
21,CC(=O)N1CCC(Oc2ccc(Cl)cc2C(=O)N2CCCO2)CC1,5.175%
22,COc1cccc(OC2CN(C(=O)CCn3cnc4ccccc43)C2)c1,-24.05%
23,O=C(NCC1COCc2c(-c3ccncc3)nnn2C1)[C@H]1CCCO1.O=C(O)C(F)(F)F (some centres not stated),13.14%
24,CSCCC(=O)N1CCN(CC(O)C(C)(C)C)CC1 (configuration not stated),-10.5%
25,CCc1ccc(OCCN(C)C(=O)c2ccncc2Cl)cc1,-12.28%
26,CCOCC(=O)N1CCC2(CC1)CN(Cc1cccnc1)C(=O)CO2,106.9%

row,SMILES,Percent Effect
1,CCS(=O)(=O)N1CC(c2nc(-c3cccs3)no2)C1,0.556%
2,CC(C)N1CCC(CC(=O)NC[C@H]2CCc3ccccc3O2)CC1,10.1%
3,Cc1nccn1-c1ccc(=O)n(CCNC(=O)c2c(F)cccc2Cl)n1,122.2%
4,COCCNC(=O)CSc1nnc(OC(C)C)s1,5%
5,Cn1cc(-c2nc(C(=O)N3CCCC3Cn3cccn3)cs2)cn1 (configuration not stated),119.5%
6,Cc1cc(-c2ccc(C(=O)O)cc2)nc(C2CCCN(C(C)C)C2)n1 (configuration not stated),2.794%
7,CCc1nc(C2CCCN(C(=O)CCn3ccccc3=O)C2)no1 (configuration not stated),-2.479%
8,Cl.Fc1ccc(F)c(CN2CCC(c3cc4ncccc4cn3)CC2)c1,84.15%
9,Cc1noc(C)c1C(=O)NCC1CCCCN1Cc1ccccc1 (configuration not stated),1.84%
10,Cc1ccc2c(c1)SCC(=O)N2Cc1noc(C2CCCO2)n1 (configuration not stated),109.6%
11,O=C(Cc1cccs1)NCC1COCc2c(-c3ccoc3)nnn2C1 (configuration not stated),-2.287%
12,Cn1cnc(S(=O)(=O)N2CCO[C@H]3[C@@H](OCC4CC4)CC[C@@H]32)c1,-7.379%
13,COc1ccc(-n2ncc(C(C)NCc3cnc(SC)nc3)c2C)cc1 (configuration not stated),30.41%
14,COCc1noc(CN2CCCCC2CCc2cccs2)n1 (configuration not stated),103.5%
15,NC(=O)c1cc2c(nc1-c1ccc3c(c1)OCCO3)CCC2,-8.871%
16,Cc1cc(C(=O)NC(C)C(=O)Nc2cc(F)ccc2C)nc(C)n1 (configuration not stated),-4.486%
17,COc1cccc(CCC(=O)N2CCN(Cc3noc(C)n3)CC2)c1,-5.031%
18,CN[C@@H](C)C(=O)N(Cc1cccc(C)c1)Cc1ccccc1OC,4.64%
19,CNC(=O)c1nc(CN2CCOC(CCCC(C)C)C2)no1 (configuration not stated),2.803%
20,CCN(c1ccc(C(=O)N2CCCC2c2cnn(C)c2)cn1)C(C)C (configuration not stated),103.8%
21,Cc1ccc(N2CCCN(C(=O)C(C(C)C)n3cncn3)CC2)nn1 (configuration not stated),1.391%
22,CCCN1CCC(NCc2ccncc2)CC1,12.05%
23,O=C(c1cc(C2CC2)[nH]n1)N1CCN(Cc2ccsc2)CC1,-9.211%
24,CC(O)CC(C)(C)CNS(=O)(=O)c1cccc(Cl)c1C#N (configuration not stated),-3.91%
25,Cc1ccccc1-n1cnnc1SCCOCC1CCCO1 (configuration not stated),-11.81%
26,O=C1O[C@@H]2CN(Cc3ccccc3)C[C@@H]2N1CCCN1CCOCC1,-2.411%

row,SMILES,Percent Effect
1,Cc1n[nH]c(SCC(=O)N2C[C@H]3CC[C@@H]2CN(c2ncccn2)C3)n1,-6.945%
2,CS(=O)(=O)N1C[C@@H]2OCC(=O)N(CC3CC3)[C@@H]2C1,-6.528%
3,O=C(Nc1cnn(-c2ccccc2Cl)c1)N[C@@H]1C=C[C@H](CO)C1,-14.17%
4,Cc1cc(C2CCC2)nc(N2CCN(Cc3nccn3C)CC2)n1,-10.5%
5,Cc1cc(C(=O)N(CC(=O)O)CC(C)C)ccc1F,96.02%
6,COCc1nc(C(=O)NS(=O)(=O)c2ccc(OC)c(C)c2)cs1,-15.7%
7,CCC(C)(C)NC(=O)c1ccc(-c2ccco2)[nH]c1=O,-18%
8,COc1ccc(CNC2(Cc3cc(CC(C)C)on3)COC2)cc1,1.284%
9,CN1CCN(C(=O)c2cccc(OCc3cscn3)c2)CC1,-0.311%
10,Cc1oncc1C(=O)N1CCC(O)(CN2CCOCC2)C(C)(C)C1 (configuration not stated),29.5%
11,CC1(C)CN(CC(F)(F)F)CCN1CC(N)=O,0.007489%
12,OCC1CCCN1c1cc(N2CCc3ccccc3C2)ncn1 (configuration not stated),-8.701%
13,COCCn1cc(C(=O)N2CCCC2c2ccccc2C)ccc1=O (configuration not stated),-35.63%
14,CN(Cc1ccsc1)C(=O)CN1CCOC(Cn2cncn2)C1 (configuration not stated),122.3%
15,CC1N(c2cnn(C)c2)C(=O)COC12CCN(Cc1ccco1)CC2.O=C(O)C(F)(F)F (configuration not stated),117%
16,CN(C)CC1CCN(Cc2nccn2CC(F)(F)F)CC1,2.033%
17,CC(C)(C)C1CCC(NCCN2CCOCC2)CC1 (configuration not stated),-13.34%
18,COc1ccc(S(=O)(=O)N2CCn3nc(C)nc3C2)cc1C,-5.027%
19,CC(C)C(=O)N1CCC[C@]2(C(=O)N(C)C)CN(c3ccccn3)C[C@@H]2C1.O=C(O)C(F)(F)F,109.6%
20,CN(C)C(=O)NCc1cc2n(n1)CCCN(CC1CCCNC1)C2 (configuration not stated),-1.604%
21,Cc1ccc(O)c(C(=O)N2CCCC2CC(=O)c2cnn(C)c2)c1 (configuration not stated),-14.12%
22,Cc1ncc(CNCCO)c2cc(C(=O)c3ccc(Br)cc3)oc12.Cl,215.6%
23,Cc1ccc2nc(C)c(C)c(C(=O)N3CCC4(CCO4)CC3)c2c1,-9.053%
24,CN(C)Cc1nn(C)c2c1CCN(C(=O)CC1CC1)C2.O=C(O)C(F)(F)F,5.365%
